Data reported in PubChem BioAssay (NCI).
About 79,000 compounds went through this panel and 15% of them were active in at least one assay; those are over-represented in the sample as a whole. Values without a mark were called inactive. Calls of active or inactive are those of the source. Rule as the data show it: active = growth inhibition above about 70%; inactive = the rest.

Key:
[1] = NCI Yeast Anticancer Drug Screen. Data for the rad52 strain (AID 147);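 also: 0% = growth of vehicle-treated control cultures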; conditions: S. cerevisiae rad52 mutant growth inhibition, stronger effect = higher value
Procedure, shortened: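 Yeast strain carrying a DNA damage repair alteration was exposed to test compounds. Growth inhibition was measured relative to vehicle-treated controls.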

[2] = NCI Yeast Anticancer Drug Screen. Data for the wt1 strain (AID 149);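 also: 0% = growth of vehicle-treated wt1 cultures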; conditions: S. cerevisiae wt1 strain (SPY 50644) growth inhibition, stronger effect = higher value
Procedure, shortened: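 Using yeast strain wt1, compound-induced growth inhibition was determined against vehicle-treated cultures.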

[3] = NCI Yeast Anticancer Drug Screen. Data for the rad50 strain (AID 155);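 also: 0% = growth of vehicle-only cultures of the same strain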; conditions: S. cerevisiae rad50 strain growth inhibition, stronger effect = higher value
Procedure, shortened: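 Relative growth inhibition (compound vs vehicle) was measured in yeast with a defined repair-gene alteration.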

[4] = NCI Yeast Anticancer Drug Screen. Data for the mec2-1 strain (AID 157); conditions: S. cerevisiae mec2-1 strain, stronger effect = higher value
Procedure, shortened: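 mec2-1 yeast strain, carrying an alteration in DNA damage repair or cell cycle control, was exposed to compounds; growth inhibition was measured relative to vehicle-treated controls.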

[5] = NCI Yeast Anticancer Drug Screen. Data for the rad14 strain (AID 159);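 also: 0% = growth of vehicle-treated control cultures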; conditions: S. cerevisiae rad14 strain growth inhibition, stronger effect = higher value
Procedure, shortened: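 Screen for anticancer potential: a yeast strain altered in DNA damage repair is grown with compound, and reduced growth is quantified against vehicle controls.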

[6] = NCI Yeast Anticancer Drug Screen. Data for the sgs1 mgt1 strain (AID 161);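 also: 0% = growth of cultures given vehicle only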; conditions: S. cerevisiae sgs1 mgt1 strain, stronger effect = higher value
Procedure, shortened: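 This yeast growth screen uses a strain with defined DNA-repair lesions; compound-treated growth is compared with vehicle-treated growth.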

[7] = NCI Yeast Anticancer Drug Screen. Data for the CLN2oe strain (AID 163);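 also: 0% = growth of vehicle-only control cultures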; conditions: S. cerevisiae CLN2oe strain, stronger effect = higher value
Procedure, shortened: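 Yeast cells carrying a defined cell-cycle control alteration were exposed to test compounds. Growth inhibition was scored against vehicle-treated control cultures.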

[8] = NCI Yeast Anticancer Drug Screen. Data for the cln2 rad14 strain (AID 165);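 also: 0% = growth equal to vehicle treated cultures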; conditions: S. cerevisiae cln2 rad14 strain, stronger effect = higher value
Procedure, shortened: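 Yeast carrying cln2 and rad14 alterations (cell cycle control and DNA damage repair) were exposed to compounds. Growth inhibition was measured against vehicle-treated controls.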

[9] = NCI Yeast Anticancer Drug Screen. Data for the bub3 strain (AID 167); conditions: S. cerevisiae bub3 mutant strain, stronger effect = higher value
Procedure, shortened: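 Screening used yeast with an engineered genetic alteration affecting cell cycle control. Compound-exposed cultures were compared with vehicle cultures, and reduced growth was taken as inhibition.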

[10] = NCI Yeast Anticancer Drug Screen. Data for the wt2 strain (AID 169);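 also: 0% = growth of vehicle-treated yeast cultures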; conditions: S. cerevisiae wt2 strain growth inhibition, stronger effect = higher value
Procedure, shortened: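 Yeast cells were exposed to test compounds, and growth inhibition was measured relative to vehicle-treated controls.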

[11] = NCI Yeast Anticancer Drug Screen. Data for the mlh1 strain (AID 171);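 also: 0% = growth of vehicle-treated control cultures of the same strain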; conditions: S. cerevisiae mlh1 strain growth inhibition, stronger effect = higher value
Procedure, shortened: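 Yeast carrying a defined genetic alteration in DNA damage repair or cell cycle control were exposed to test compounds. Growth inhibition was measured relative to vehicle-treated controls.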

[12] = NCI Yeast Anticancer Drug Screen. Data for the sgs1 strain (AID 173);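 also: 0% = growth of vehicle-only control cultures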; conditions: S. cerevisiae sgs1 mutant, stronger effect = higher value
Procedure, shortened: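 Yeast mutant strains carrying defined defects in DNA damage repair or cell cycle control were exposed to test compounds. Growth inhibition was scored against vehicle-treated controls.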

[13] = NCI Yeast Anticancer Drug Screen. Data for the mlh1 rad18 strain (AID 175); conditions: S. cerevisiae mlh1 rad18 strain growth inhibition, stronger effect = higher value
Procedure, shortened: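 Growth inhibition of the yeast strain was measured after compound exposure and expressed relative to vehicle-treated controls. The strain carries defined defects in DNA damage repair.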

[14] = NCI Yeast Anticancer Drug Screen. Data for the rad18 strain (AID 177); conditions: S. cerevisiae rad18 mutant growth inhibition, stronger effect = higher value
Procedure, shortened: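 Yeast carrying a defined DNA damage repair alteration were exposed to compounds. Growth inhibition was expressed relative to vehicle-treated controls.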

[15] = NCI Yeast Anticancer Drug Screen. Data for the rad50EPP+ strain (AID 151);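 also: 0% = growth of vehicle-treated control cultures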; conditions: S. cerevisiae rad50 mutant strain, stronger effect = higher value
Procedure, shortened: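 Yeast strain carrying rad50 alteration (rad50EPP+) exposed to compounds; growth inhibition measured relative to vehicle-treated controls.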

[16] = at 5.0 µM (retest, dose inferred, filed as 0.5)
[17] = at 50.0 µM (retest, dose inferred, filed as 5.0)

N#CSC1CCCCNC1=O (stereo not drawn)
growth inhibition ([1]; at 1.2 µM): 2%
growth inhibition ([1]; at 3.7 µM): 10%
growth inhibition ([1]; at 11.0 µM): 32%
growth inhibition ([1]; at 33.0 µM): 83% (active)
growth inhibition ([1]; at 100.0 µM): 98% (active)
growth inhibition ([2]; at 1.2 µM): -3%
growth inhibition ([2]; at 3.7 µM): -3%
growth inhibition ([2]; at 11.0 µM): 9%
growth inhibition ([2]; at 33.0 µM): 46%
growth inhibition ([2]; at 100.0 µM): 93% (active)
growth inhibition ([3]; at 1.2 µM): 0%
growth inhibition ([3]; at 3.7 µM): 3%
growth inhibition [3, 16]: -150%
growth inhibition ([3]; at 11.0 µM): 36%
growth inhibition ([3]; at 33.0 µM): 86% (active)
growth inhibition [3, 17]: 26%
growth inhibition ([3]; at 50.0 µM): 54.2%
growth inhibition ([3]; at 100.0 µM): 98% (active)
growth inhibition ([4]; at 1.2 µM): 4%
growth inhibition ([4]; at 3.7 µM): 3%
growth inhibition [4, 16]: -47%
growth inhibition ([4]; at 11.0 µM): 25%
growth inhibition ([4]; at 33.0 µM): 51%
growth inhibition [4, 17]: 3%
growth inhibition ([4]; at 50.0 µM): 78.3% (active)
growth inhibition ([4]; at 100.0 µM): 94% (active)
growth inhibition ([5]; at 1.2 µM): 2%
growth inhibition ([5]; at 3.7 µM): -4%
growth inhibition ([5]; at 11.0 µM): 10%
growth inhibition ([5]; at 33.0 µM): 59%
growth inhibition ([5]; at 100.0 µM): 99% (active)
growth inhibition [6, 16]: -59%
growth inhibition [6, 17]: 35%
growth inhibition ([6]; at 50.0 µM): 50%
growth inhibition ([7]; at 1.2 µM): -4%
growth inhibition ([7]; at 3.7 µM): -4%
growth inhibition ([7]; at 11.0 µM): 21%
growth inhibition ([7]; at 33.0 µM): 44%
growth inhibition ([7]; at 100.0 µM): 96% (active)
growth inhibition [8, 16]: -58%
growth inhibition [8, 17]: -13%
growth inhibition ([8]; at 50.0 µM): 52.5%
growth inhibition ([9]; at 1.2 µM): -4%
growth inhibition ([9]; at 3.7 µM): 4%
growth inhibition [9, 16]: -66%
growth inhibition ([9]; at 11.0 µM): 36%
growth inhibition ([9]; at 33.0 µM): 60%
growth inhibition [9, 17]: 2%
growth inhibition ([9]; at 50.0 µM): 79.7% (active)
growth inhibition ([9]; at 100.0 µM): 97% (active)
growth inhibition ([10]; at 1.2 µM): 0%
growth inhibition ([10]; at 3.7 µM): -1%
growth inhibition ([10]; at 11.0 µM): 10%
growth inhibition ([10]; at 33.0 µM): 49%
growth inhibition ([10]; at 100.0 µM): 98% (active)
growth inhibition ([11]; at 1.2 µM): 7%
growth inhibition ([11]; at 3.7 µM): -4%
growth inhibition ([11]; at 11.0 µM): 26%
growth inhibition ([11]; at 33.0 µM): 56%
growth inhibition ([11]; at 100.0 µM): 98% (active)
growth inhibition ([12]; at 1.2 µM): 1%
growth inhibition ([12]; at 3.7 µM): 5%
growth inhibition ([12]; at 11.0 µM): 57%
growth inhibition ([12]; at 33.0 µM): 89% (active)
growth inhibition ([12]; at 100.0 µM): 99% (active)
growth inhibition [13, 16]: -126%
growth inhibition [13, 17]: 58%
growth inhibition ([13]; at 50.0 µM): 95.9% (active)
growth inhibition ([14]; at 1.2 µM): 12%
growth inhibition ([14]; at 3.7 µM): 33%
growth inhibition ([14]; at 11.0 µM): 82% (active)
growth inhibition ([14]; at 33.0 µM): 94% (active)
growth inhibition ([14]; at 100.0 µM): 98% (active)

CC(=O)Oc1ccc(C(=O)c2ccccc2)c(O)c1
growth inhibition ([1]; at 1.2 µM): -7%
growth inhibition ([1]; at 3.7 µM): -10%
growth inhibition ([1]; at 11.0 µM): 2%
growth inhibition ([1]; at 33.0 µM): 28%
growth inhibition ([1]; at 100.0 µM): 96% (active)
growth inhibition ([2]; at 1.2 µM): -2%
growth inhibition ([2]; at 3.7 µM): -1%
growth inhibition ([2]; at 11.0 µM): -4%
growth inhibition ([2]; at 33.0 µM): 10%
growth inhibition ([2]; at 100.0 µM): 96% (active)
growth inhibition ([15]; at 1.2 µM): 14%
growth inhibition ([15]; at 3.7 µM): 20%
growth inhibition ([15]; at 11.0 µM): 19%
growth inhibition ([15]; at 33.0 µM): 47%
growth inhibition ([15]; at 100.0 µM): 85% (active)
growth inhibition ([3]; at 1.2 µM): -4%
growth inhibition ([3]; at 3.7 µM): 1%
growth inhibition [3, 16]: 60%
growth inhibition ([3]; at 11.0 µM): -2%
growth inhibition ([3]; at 33.0 µM): 32%
growth inhibition [3, 17]: 95% (active)
growth inhibition ([3]; at 50.0 µM): 70.2% (active)
growth inhibition ([3]; at 100.0 µM): 96% (active)
growth inhibition ([5]; at 1.2 µM): -24%
growth inhibition ([5]; at 3.7 µM): -20%
growth inhibition ([5]; at 11.0 µM): -19%
growth inhibition ([5]; at 33.0 µM): 21%
growth inhibition ([5]; at 100.0 µM): 92% (active)
growth inhibition [6, 16]: -18%
growth inhibition [6, 17]: 88% (active)
growth inhibition ([6]; at 50.0 µM): 74.5% (active)
growth inhibition ([7]; at 1.2 µM): -7%
growth inhibition ([7]; at 3.7 µM): -9%
growth inhibition ([7]; at 11.0 µM): -10%
growth inhibition ([7]; at 33.0 µM): 12%
growth inhibition ([7]; at 100.0 µM): 96% (active)
growth inhibition [8, 16]: 27%
growth inhibition [8, 17]: 82% (active)
growth inhibition ([8]; at 50.0 µM): 58.9%
growth inhibition ([9]; at 1.2 µM): -36%
growth inhibition ([9]; at 3.7 µM): -38%
growth inhibition [9, 16]: 5%
growth inhibition ([9]; at 11.0 µM): -58%
growth inhibition ([9]; at 33.0 µM): -25%
growth inhibition [9, 17]: 88% (active)
growth inhibition ([9]; at 50.0 µM): 74% (active)
growth inhibition ([9]; at 100.0 µM): 95% (active)
growth inhibition ([10]; at 1.2 µM): -3%
growth inhibition ([10]; at 3.7 µM): 7%
growth inhibition ([10]; at 11.0 µM): 7%
growth inhibition ([10]; at 33.0 µM): 21%
growth inhibition ([10]; at 100.0 µM): 94% (active)
growth inhibition ([11]; at 1.2 µM): -2%
growth inhibition ([11]; at 3.7 µM): -1%
growth inhibition ([11]; at 11.0 µM): 0%
growth inhibition ([11]; at 33.0 µM): 36%
growth inhibition ([11]; at 100.0 µM): 96% (active)
growth inhibition [13, 16]: 50%
growth inhibition [13, 17]: 98% (active)
growth inhibition ([13]; at 50.0 µM): 61.8%
growth inhibition ([14]; at 1.2 µM): 0%
growth inhibition ([14]; at 3.7 µM): 13%
growth inhibition ([14]; at 11.0 µM): 17%
growth inhibition ([14]; at 33.0 µM): 39%
growth inhibition ([14]; at 100.0 µM): 97% (active)

CCOC(=O)c1csc(Br)n1
growth inhibition ([1]; at 1.2 µM): -2%
growth inhibition ([1]; at 3.7 µM): -3%
growth inhibition ([1]; at 11.0 µM): -7%
growth inhibition ([1]; at 33.0 µM): -5%
growth inhibition ([1]; at 100.0 µM): -9%
growth inhibition ([2]; at 1.2 µM): 3%
growth inhibition ([2]; at 3.7 µM): -3%
growth inhibition ([2]; at 11.0 µM): -3%
growth inhibition ([2]; at 33.0 µM): -3%
growth inhibition ([2]; at 100.0 µM): -5%
growth inhibition ([3]; at 1.2 µM): -5%
growth inhibition ([3]; at 3.7 µM): 1%
growth inhibition [3, 16]: -4%
growth inhibition ([3]; at 11.0 µM): 0%
growth inhibition ([3]; at 33.0 µM): -1%
growth inhibition [3, 17]: -3%
growth inhibition ([3]; at 50.0 µM): 98.6% (active)
growth inhibition ([3]; at 100.0 µM): -12%
growth inhibition ([4]; at 1.2 µM): -7%
growth inhibition ([4]; at 3.7 µM): -2%
growth inhibition [4, 16]: -16%
growth inhibition ([4]; at 11.0 µM): -3%
growth inhibition ([4]; at 33.0 µM): -5%
growth inhibition [4, 17]: -7%
growth inhibition ([4]; at 50.0 µM): 99.5% (active)
growth inhibition ([4]; at 100.0 µM): -3%
growth inhibition ([5]; at 1.2 µM): 0%
growth inhibition ([5]; at 3.7 µM): 2%
growth inhibition ([5]; at 11.0 µM): -2%
growth inhibition ([5]; at 33.0 µM): -4%
